# Measurements as given in the supplement of paper PMC11624193, “Coupling cellular drug-target engagement to downstream pharmacology with CeTEAM” (Nature Communications, 2024).
# Unmarked numbers belong to inactive results.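 Rule for the calls: active = log2 fold change beyond 2 SD from the library mean after excluding viability outliers; inactive = within 2 SD.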
# Target: PARP1 L713F-nLuc biosensor (HCT116) (UniProt P09874)
# Assay: PARP1 L713F-nLuc/akaLuc ratio relative to DMSO control (biosensor stabilization) (fold change); higher = more PARP1 biosensor stabilization (target engagement / stabilizer), active = hit call of the paper
# Settings: 24 h
# [1] = stock concentration (mM; final µM = stock mM x 1): 2
# [2] = stock concentration (mM; final µM = stock mM x 1): 9
# Sequence of PARP1 L713F-nLuc biosensor (HCT116) (P09874 whole entry L713F, looked up): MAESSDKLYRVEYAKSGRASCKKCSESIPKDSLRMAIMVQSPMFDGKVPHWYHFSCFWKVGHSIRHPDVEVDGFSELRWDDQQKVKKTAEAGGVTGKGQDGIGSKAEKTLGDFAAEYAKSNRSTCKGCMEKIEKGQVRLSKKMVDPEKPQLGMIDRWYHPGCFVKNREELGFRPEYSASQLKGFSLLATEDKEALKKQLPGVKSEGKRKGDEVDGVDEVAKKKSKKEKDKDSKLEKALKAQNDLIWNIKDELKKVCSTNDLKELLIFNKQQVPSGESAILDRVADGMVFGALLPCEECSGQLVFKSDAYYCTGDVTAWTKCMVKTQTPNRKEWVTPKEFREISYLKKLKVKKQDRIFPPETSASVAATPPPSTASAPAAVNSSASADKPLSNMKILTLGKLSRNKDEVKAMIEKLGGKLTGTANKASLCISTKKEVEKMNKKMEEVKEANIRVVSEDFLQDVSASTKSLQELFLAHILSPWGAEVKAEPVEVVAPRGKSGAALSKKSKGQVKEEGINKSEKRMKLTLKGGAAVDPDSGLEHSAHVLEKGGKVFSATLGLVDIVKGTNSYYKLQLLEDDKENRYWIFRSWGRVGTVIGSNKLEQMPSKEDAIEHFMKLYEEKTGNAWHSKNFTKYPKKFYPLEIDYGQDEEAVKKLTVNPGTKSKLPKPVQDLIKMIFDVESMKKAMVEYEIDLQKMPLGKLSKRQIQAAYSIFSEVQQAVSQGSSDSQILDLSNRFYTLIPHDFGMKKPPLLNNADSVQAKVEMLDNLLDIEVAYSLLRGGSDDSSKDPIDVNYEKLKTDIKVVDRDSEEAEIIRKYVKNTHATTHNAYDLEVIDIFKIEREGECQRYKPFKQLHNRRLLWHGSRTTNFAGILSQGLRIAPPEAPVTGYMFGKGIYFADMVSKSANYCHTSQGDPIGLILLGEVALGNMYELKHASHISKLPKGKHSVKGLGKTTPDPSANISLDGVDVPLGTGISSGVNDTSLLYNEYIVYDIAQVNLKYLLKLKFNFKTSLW
structure (smiles),measurement,setting,value
CC(C)Nc1cc(-c2c[nH]c(C(=O)N[C@H](CO)c3cccc(Cl)c3)c2)c(Cl)cn1,PARP1 L713F-nLuc/akaLuc ratio,stock concentration (mM; final µM = stock mM x 1): 10,0.364
CN(C)c1ccc(-c2nc3ncc(Cl)c(N4CCN(CC(=O)Nc5nccs5)CC4)c3[nH]2)cc1,PARP1 L713F-nLuc/akaLuc ratio,[1],0.845
CCn1cc(C(=O)O)c(=O)c2cc(F)c(N3CCNCC3)nc21 [Enoxacin (hydrate)],PARP1 L713F-nLuc/akaLuc ratio,[2],0.596
Cn1cc(C[C@@H](N)C(=O)O)c2ccccc21 [Indoximod (NLG-8189?],PARP1 L713F-nLuc/akaLuc ratio,[1],0.857
Cc1cc(C)c(CNC(=O)c2cc(-c3ccc(CN4CCOCC4)cc3)cc3c2cnn3C2CCCC2)c(=O)[nH]1,PARP1 L713F-nLuc/akaLuc ratio,[1],1.45
N[C@@H]1[C@@H](O)[C@H](O[C@@H]2O[C@H](CO)[C@@H](O)[C@H](O)[C@H]2N)[C@@H](CO)O[C@H]1O [Chitosan oligosaccharide],PARP1 L713F-nLuc/akaLuc ratio,[2],0.65
